According to ChEMBL document CHEMBL4808148, “HDAC6 screening dataset using tau-based substrate in an enzymatic assay yields selective inhibitors and activators” (2021):
Values joined by “and” are separate entries in the source; they are usually repeats but may differ in a detail not shown here. Equal values may be shown once. In all, about 5,600 compounds went through this assay and about 150 (2.7%) showed an effect of 50% or more. The sample as a whole holds a higher share of strong results than the screen did. Positions of bridges follow the written chain, without caps; N, C: chain ends. Non-standard residues stand in square brackets, D forms with d. Residues, ends and D or L forms follow the SMILES beside them. *: point of attachment. NMeF = CN[C@@H](Cc1ccccc1)C(=O)O; X4 = CCC(C)C(N)C1=NC(C(=O)*)CS1; dOrn = NCCC[C@@H](N)C(=O)O

Assays:
[1] = biological target: T1, Protein deacetylase HDAC6 (Homo sapiens) (UniProt Q9UBN7); details: at 10 µM
T1 sequence (whole entry): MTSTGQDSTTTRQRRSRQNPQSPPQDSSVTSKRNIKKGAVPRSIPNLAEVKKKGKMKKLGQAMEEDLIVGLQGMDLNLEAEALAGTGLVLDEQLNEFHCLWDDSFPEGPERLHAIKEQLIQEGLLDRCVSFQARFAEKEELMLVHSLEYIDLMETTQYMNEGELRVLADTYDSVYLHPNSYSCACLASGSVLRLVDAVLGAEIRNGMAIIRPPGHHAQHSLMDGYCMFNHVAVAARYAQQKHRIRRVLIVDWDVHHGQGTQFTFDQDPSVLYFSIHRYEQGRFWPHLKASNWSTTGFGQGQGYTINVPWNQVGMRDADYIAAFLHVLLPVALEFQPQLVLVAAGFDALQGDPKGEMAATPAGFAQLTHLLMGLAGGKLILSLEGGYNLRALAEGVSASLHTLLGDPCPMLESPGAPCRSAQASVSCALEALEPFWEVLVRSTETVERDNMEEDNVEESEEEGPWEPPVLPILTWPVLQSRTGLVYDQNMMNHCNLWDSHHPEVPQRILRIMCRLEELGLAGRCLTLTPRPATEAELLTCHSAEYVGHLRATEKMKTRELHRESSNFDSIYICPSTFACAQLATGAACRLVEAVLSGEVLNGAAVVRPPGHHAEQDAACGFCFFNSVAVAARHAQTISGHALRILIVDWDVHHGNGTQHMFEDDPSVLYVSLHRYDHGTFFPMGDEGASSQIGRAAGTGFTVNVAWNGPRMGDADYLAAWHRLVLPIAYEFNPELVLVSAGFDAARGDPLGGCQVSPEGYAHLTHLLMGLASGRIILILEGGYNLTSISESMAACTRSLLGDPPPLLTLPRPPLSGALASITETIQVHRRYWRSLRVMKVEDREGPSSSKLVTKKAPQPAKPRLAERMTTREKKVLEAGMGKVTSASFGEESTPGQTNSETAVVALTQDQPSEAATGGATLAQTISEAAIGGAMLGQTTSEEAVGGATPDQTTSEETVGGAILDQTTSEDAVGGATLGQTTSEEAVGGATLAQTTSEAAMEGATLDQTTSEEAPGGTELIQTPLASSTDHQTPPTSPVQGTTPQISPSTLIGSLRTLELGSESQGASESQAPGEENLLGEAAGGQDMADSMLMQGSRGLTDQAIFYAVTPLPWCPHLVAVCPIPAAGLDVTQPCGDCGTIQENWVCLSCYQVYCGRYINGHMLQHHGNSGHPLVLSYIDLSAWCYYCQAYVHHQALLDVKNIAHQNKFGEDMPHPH

[2] = biological target: Protein deacetylase HDAC6 (Homo sapiens) (UniProt Q9UBN7); details: at 10 µM; remark: listed apart in the source

| Molecule | inhibition [1] [%] | inhibition [2] |
| --- | --- | --- |
| CC(C)C(=O)SCCCCC[C@H](NC(=O)OC(C)(C)C)C(=O)NC12CC3CC(CC(C3)C1)C2 | 52.4 |  |
| CSc1nc2ccc3nc(NC(=O)C(c4ccccc4)c4ccccc4)sc3c2s1 | -1.3 |  |
| O=C(Nc1cc(C(F)(F)F)ccc1O)Nc1cc(C(F)(F)F)ccc1O | 0.26 |  |
| O=C(NN1C(=O)[C@@H]2[C@@H]3C=C[C@@H]([C@H]4C[C@@H]34)[C@@H]2C1=O)c1ccc(C(F)(F)F)cc1 | 3.03 |  |
| CSCC[C@H](NC(=O)[C@H](CC(C)C)NC(=O)[C@@H](Cc1c[nH]c2ccccc12)NC(=O)[C@H](Cc1ccccc1)N(C)C(=O)[C@@H](Cc1c[nH]c2ccccc12)NC(=O)[C@@H](N)CCCNC(=N)N)C(N)=O (H-R[dW][NMeF][dW]LM-NH2) | -6.35 |  |
| CC(C)(C)c1ccc(-c2nc3ccccc3[nH]2)cc1 | 94 |  |
| Cc1[nH]c(/C=C2\C(=O)Nc3cc(-c4ccccc4)ccc32)c(C)c1CCC(=O)O | 96.4 |  |
| COc1cc(-c2ccc(/N=N/c3ccc4c(S(=O)(=O)O)cc(S(=O)(=O)O)c(N)c4c3O)c(OC)c2)ccc1/N=N/c1ccc2c(S(=O)(=O)O)cc(S(=O)(=O)O)c(N)c2c1O | 50.8 |  |
| CC(C)CCC[C@@H](C)[C@H]1CC[C@H]2[C@@H]3CCC4=CC(=NO)CC[C@]4(C)[C@H]3CC[C@]12C | 4.46 |  |
| O=C(Nc1ccc(Cl)cc1)Nc1ccc(Cl)c(Cl)c1 | -2.56 |  |
| CN(C)c1nc(N)c(C(=O)Nc2cccnc2)nc1Cl | 80.9 |  |
| Cn1c(COc2ccc(CC3SC(=O)NC3=O)cc2)nc2ccccc2c1=O (centres undefined) | 6.76 |  |
| CCS(=O)(=O)N(C)[C@H]1c2cc(C#N)ccc2OC(C)(C)[C@@H]1O | -5.99 |  |
| Cc1[nH]c(/C=C2\C(=O)Nc3ccc(F)cc32)c(C)c1C(=O)NCCN1CCCC1 | 2.96 |  |
| CCC1OC(=O)CC(O)C(C)C(OC2OC(C)CC(N(C)C)C2O)C(CC=O)CC(C)C(=O)/C=C/C2(C)OC2C1C (centres undefined) | 10.6 |  |
| CC(=O)Oc1ccccc1C(=O)Nc1ncc([N+](=O)[O-])s1 | 98.3 |  |
| O=C(/C=C/c1ccc2ccc(C(F)(F)F)cc2n1)c1ccncc1 | -2.03 |  |
| CC(C)OC(=O)Nc1cccc(Cl)c1 | -4.5 |  |
| CN1[C@H]2C[C@H](OC(=O)[C@H](CO)c3ccccc3)C[C@@H]1[C@@H](O)C2 (racemic) | 0.83 |  |
| CC(C)c1ccc(C(=O)c2cccs2)c(SCCCCCCCCN(C)C)n1 | 3.78 |  |
| O=C(OCC(COC(=O)c1cccnc1)(COC(=O)c1cccnc1)COC(=O)c1cccnc1)c1cccnc1 | -1.03 |  |
| O=[N+]([O-])c1cn2c(n1)OC[C@@H](OCc1ccc(-c3ccc(OC(F)(F)F)cc3)nc1)C2 | 4.86 |  |
| CC1(C)[C@@H]2C[C@H]1[C@@](C)(O)[C@@H](O)C2 | -1.04 |  |
| C=CC(C)(O)CC[C@@H]1[C@@]2(C)CCCC(C)(C)C2CC[C@@]1(C)O (some centres undefined) | -4.8 |  |
| COC(=O)c1cc(OC)c2c(c1-c1c(CO)cc(OC)c3c1OCO3)OCO2 | -0.94 |  |
| GADOBUTROL, CHEMBL2218860 |  | 27.5% |
| COCCOc1cnc2ccn([C@H](C)c3nnc4c(F)cc(-c5cnn(C)c5)cn34)c(=O)c2c1 | -3.49 |  |

| Molecule | inhibition [1] [%] | inhibition [2] |
| --- | --- | --- |
| CC(=O)NS(=O)(=O)c1ccc(NC(=O)c2ccccc2C(=O)O)cc1 | -6.68 |  |
| N=C(Nc1ccccc1)c1cccs1 | 14.8 |  |
| CC(C)Oc1ccc(-c2cnc3c(-c4ccnc5ccccc45)cnn3c2)cc1 | -1.97 |  |
| COLISTIN SULFATE, CHEMBL6067482 |  | -5.33% and -3.72% |
| CCC(C)C(N)C1=NC(C(=O)N[C@@H](CC(C)C)C(=O)N[C@H](CCC(=O)O)C(=O)N[C@H](C(=O)N[C@H]2CCCCNC(=O)[C@H](CC(N)=O)NC(=O)[C@@H](CC(=O)O)NC(=O)[C@@H](Cc3cnc[nH]3)NC(=O)[C@@H](Cc3ccccc3)NC(=O)[C@@H]([C@H](C)CC)NC(=O)[C@@H](CCCN)NC2=O)[C@@H](C)CC)CS1 (some centres undefined) (X4-L[dE]IK[dOrn][dI][dF][dH][dD]N; lactam 4-C) | 25.1 |  |
| CC(=O)SCCC(=O)N1C(C)CCCC1C(=O)O (centres undefined) | 7.82 |  |
| COCCN(C(=O)c1cc(OC)c(OC)c(OC)c1)c1nc(-c2ccccc2)cs1 | -3.54 |  |
| CS(=O)(=O)c1ccc(-c2cn3ccccc3n2)cc1 | 78.9 |  |
| O=C(O)c1cc(O)c(O)c(O)c1 | -7.85 |  |
| Cc1nc(NS(=O)(=O)c2ccc(N)cc2)oc1C | 32.6 |  |
| COc1cc(NC(=O)c2ccccn2)ccc1Cl | 94.4 |  |
| C[C@H]1NC(=O)NC1=O | 0.16 |  |
| O=C(CCBr)N1CC[N+]2(CC1)CC[N+]1(CCN(C(=O)CCBr)CC1)CC2 | 0.06 |  |
| CCC[S+]([O-])c1ccc2[nH]c(NC(=O)OC)nc2c1 (centres undefined) | 68.9 |  |
| CN[C@@H](CCCNC(=N)N)C(=O)O | -8.08 |  |
| O=C(NCc1ccc(OC(F)(F)F)cc1)C1c2ccccc2C(=O)N1C1CCOCC1 (centres undefined) | 1.11 |  |
| O=C(/C=C/c1cccc(F)c1)NC1CC1 | 8.47 |  |
| Cc1cccc(C)c1NC(=O)[C@H]1CCCCN1C | 2.44 |  |
| COc1ccc([C@]2(O)CC[C@H](N3CC[C@@H](NC(=O)CNC(=O)c4cccc(C(F)(F)F)c4)C3)CC2)cn1 | 0.65 |  |
| c1ccc(OCc2ccc(CCCN3CCOCC3)cc2)cc1 | 22.1 |  |
| O=c1c2ccccc2[se]n1-c1ccccc1 | 52.4 |  |
| CC(=O)OC[C@H](N)C(=O)O | 3.65 |  |
| COc1cc(OCc2cccc(-c3ccccc3)c2C)cc(OC)c1CN1CCCC[C@H]1C(=O)O | 51.3 |  |
| CN1CCN(Cc2ccc(Nc3ncc(Cl)c(Nc4ccccc4S(=O)(=O)N(C)C)n3)cc2)CC1 | -1.57 |  |
| CC(NC(=O)[C@@H](N)Cc1ccc(O)cc1)C(=O)NCC(=O)N(C)[C@@H](Cc1ccccc1)C(=O)N[C@H](CO)CC[S+](C)[O-] (stereo in doubt) | 2.35 |  |
| c1ccc(CCNc2nc(-c3ccccc3)cs2)cc1 | 83.7 |  |
| Cc1ccc(S(=O)(=O)Nc2ccc3c(c2)c(C(=O)C(F)(F)F)cn3CC(=O)N[C@@H](CC(C)C)C(=O)O)cc1 | -4.82 |  |
